Sfp PPTase inh: blocks B. subtilis Sfp PPTase activity; Potency, µM, without a hit: largest response in the series, negative = inhibition, usual class: inhibitors; 310,000 tested, 3.5% active; Biochemical Sfp PPTase activity, qHTS;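 note: the enzyme is Sfp with the accession as filed and its product quenches rhodamine fluorescence; 0% = enzyme reaction without inhibitor and -100% = no enzyme wells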
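After 15 min at room temperature with compound, 15 nM Sfp received 5 uM rhodamine-CoA plus 12.5 uM BHQ-2-ybbR (50 mM Hepes pH 7.6, 10 mM MgCl2). Rate came from the fluorescence difference over 30 min, ex 525/em 598 nm.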
Epigenetic derep: regulators of epigenetic silencing causing reporter derepression in mouse cells. murine LDR cells, GFP reporter derepression, 30 h. Potency, µM (top dose mostly 53.9 µM), without a hit: at the top dose GFP activation, hits mostly activators. 280,000 tested, 0.2% active; note: % of control where 0% means no effect; nearly all actives have a fitted effect of over 60% in size
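In this reporter-derepression format, murine cells bearing a silenced integrated CMV-GFP locus incubate with test compound (30 h, 37 C), then are washed and imaged; fluorescent objects of 20–120 um count as induced cells.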
RORg inh: ROR gamma (mouse) transcription inhibition; P51450; Drosophila S2 Gal4-RORgamma UAS-luciferase reporter, 20 h; Potency, µM (highest dose often 53.6 µM), inactives show at the top dose activity change, negative = inhibition, hits mostly inhibitors; 310,000 tested, 5.4% active; AID 2551; note: % is set by controls: 0 for no effect and ±100 for the full control effect; nearly all actives have a fitted effect of over 60% in size
Target sequence (P51450 whole entry, looked up, the tested form may be a part): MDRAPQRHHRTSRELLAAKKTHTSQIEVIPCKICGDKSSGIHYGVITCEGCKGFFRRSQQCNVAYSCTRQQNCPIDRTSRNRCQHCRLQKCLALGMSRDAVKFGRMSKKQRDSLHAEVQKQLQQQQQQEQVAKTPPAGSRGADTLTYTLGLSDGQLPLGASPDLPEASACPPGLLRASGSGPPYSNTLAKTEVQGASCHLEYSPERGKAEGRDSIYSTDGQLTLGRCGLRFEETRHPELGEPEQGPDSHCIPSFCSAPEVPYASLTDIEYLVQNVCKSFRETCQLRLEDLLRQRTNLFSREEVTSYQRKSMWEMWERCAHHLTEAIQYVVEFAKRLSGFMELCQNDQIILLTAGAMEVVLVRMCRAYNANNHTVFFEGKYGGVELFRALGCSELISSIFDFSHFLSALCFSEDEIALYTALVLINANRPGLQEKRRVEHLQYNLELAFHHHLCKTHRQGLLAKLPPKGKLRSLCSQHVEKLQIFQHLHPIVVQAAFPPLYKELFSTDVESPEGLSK
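In this cell-based reporter format, copper sulfate (700 uM final) drives Gal4–ROR gamma fusion expression from a metallothionein promoter in Drosophila Schneider cells; compounds preincubated 1 hr, reporter read after 20 hr at ambient temperature.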
PINK1 modulator: PINK1 expression modulation; PINK1 immunofluorescence, high-content cytometry, 24 h; Potency, µM (doses to about 76.6 µM), for the others: at the highest dose activation (PINK1 increase), hits mostly activators; 410,000 tested, 0.2% active; active = well fitted activation curve with a large enough effect; inconclusive = small, poorly fitted or top-dose-only effect; cell line not stated here; note: % of control where 0% means no effect; nearly all actives have a fitted effect of over 65% in size
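Readout is PINK1 immunofluorescence, quantified alongside mitochondrial, cell and nuclear markers by laser-scanning microplate cytometry. Cells from a stable line were exposed to compound titrations (5 concentrations) for 24 hours, with CCCP controls.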
ClpP mod: qHTS Assay for Activators of ClpP; purified B. subtilis ClpP, FRET peptide cleavage, 20 min; 340,000 tested, 1.9% active; ATP-dependent Clp protease proteolytic subunit (Bacillus subtilis (strain 168)), P80244; Potency, µM (doses to about 57.5 µM), without a hit: at the top dose activity change, negative = active; AID 651965, 2013; active = well fitted falling curve with a large enough effect; inconclusive = small, poorly fitted or top-dose-only effect; inactive = no such curve, though single readings can be large or run the other way; note: the source files actives as falling curves though it sought activators and does not explain the sign; nearly all actives have a fitted effect of over 65% in size
Target sequence (P80244 whole entry, looked up): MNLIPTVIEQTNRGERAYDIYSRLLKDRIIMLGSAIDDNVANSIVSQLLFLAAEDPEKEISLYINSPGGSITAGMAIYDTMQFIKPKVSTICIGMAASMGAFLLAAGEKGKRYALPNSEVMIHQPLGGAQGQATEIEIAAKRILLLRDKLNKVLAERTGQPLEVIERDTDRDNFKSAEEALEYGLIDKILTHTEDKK
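FRET quenching reversal measured ClpP activation: 10 microg/mL B. subtilis ClpP at pH 8 with the FRET-FV decapeptide, read at 430 nm after 320 nm excitation. The 20-min minus 0-min signal was scaled between DMSO/no-enzyme wells and ADEP (5.8 microM final).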
Gal4-VP16 FLuc: Gal4-VP16 reporter inhibition counter-screen. Drosophila S2 Gal4-VP16 UAS-luciferase, luminescence, 20 h. Potency, µM (series often up to 53.6 µM), for inactives: at the top dose activity, negative = inhibition, usual class: inhibitors. 310,000 tested, 3.5% active. AID 2546;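 note: Gal4-VP16 expression switched on by copper sulfate through the metallothionein promoter; % is set by controls: 0 for no effect and ±100 for the full control effect; nearly all actives have a fitted effect of over 50% in size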
* = called active by the depositor; ? = inconclusive; · = not tested or not shown; ! = a repeat was not active; [ ] = another dose, or the depositor's remark. Hits are enriched below; roughly 8.1% of the tested compounds scored in any of these assays. Unless noted, calls come from the whole dose curve; as a rule, active = well fitted curve in the direction sought with a large enough effect; inconclusive = small, poorly fitted or top-dose-only effect, or another doubt; inactive = no such curve, though single readings can be large; an effect the other way counts as inactive or inconclusive. Potency is the fitted concentration of half-maximal effect.

SMILES	Sfp PPTase inh	Epigenetic derep	RORg inh	PINK1 modulator	ClpP mod	Gal4-VP16 FLuc
COCCNC(=O)C(=O)Nc1cccc(Br)c1	23%	0%	?	0%[38.3 µM]	-1%	17%
CC(NC(=O)c1ccco1)c1nnc2n1CCN(Cc1ccc(N3CCCC3)cc1)CC2 (stereo unspecified)	·	·	·	0%	·	·
Cc1cc(=O)n2[nH]c(-c3ccc(F)cc3)cc2n1	12%	1%	-30%	0%	16µM*	-8%
O=C(NN1C(=O)c2ccc3c4c(ccc(c24)C1=O)CC3)c1ccc(Br)cc1	-1%	0%	1%	6%	13µM*	0%
CC(C)=CCC/C(C)=C/CC/C(C)=C/CC/C(C)=C/C(=O)O	4%	·	7%	·	·	-2%
COc1ccccc1NC(=O)CSc1nnc2c3ccccc3n(C(C)C)c2n1	·	7%	·	4%	-1%	·
CC1=NN(C(=O)CSCc2ccccc2)C(O)(c2ccc(F)cc2)C1 (stereo unspecified)	20%	1%	7.1µM*	-1%	·	?
C/C(=N/NC(=O)CSc1nc2ccccc2n1C)c1ccco1	17%	·	·	-2%	-2%	·
Cn1c(CCN2CCCCC2)nc2cc(NS(=O)(=O)c3ccccc3)ccc21	9%	-2%	-3%	5%	28µM*	7%
CCOC(=O)N/N=C1/C[C@@H](O)[C@@H](O)[C@@H]2[C@@H]3C(=O)N([C@@H](C)c4ccccc4)C(=O)[C@H]3CC[C@H]12	10%	1%[10.1 µM]	4%[10 µM]	·	·	-14%[10 µM]
Cc1ccc([N+](=O)[O-])cc1S(=O)(=O)Nc1cccc(S(=O)(=O)Nc2ccccc2C(=O)O)c1	·	·	·	0%	-1%	·
Cc1oc2ccc(O)c(CN(C)Cc3ccccc3)c2c1C(=O)Nc1ccccc1	·	-2%	·	4%	-1%	·
C1=C(c2ccc3c(c2)CN(Cc2cccn2-c2ncccn2)CCO3)Cc2ccccc21	·	·	·	0%	·	·
CS(=O)(=O)c1nc(-c2ccc(Br)cc2)cc(-c2ccccc2)c1C#N	3%	-3%	3.2µM*	-3%	-26%	?
Oc1ccc(-c2cn3cc(C(F)(F)F)ccc3n2)cc1	6%	-1%	2.2µM*	-2%	28µM*	8.9µM*
CCCCCOc1ccc(NC(=O)Cn2c(-c3cncs3)nc3ccccc32)cc1	·	-1%	·	2%	-1%	·
CCOc1ccc(-c2cn3c(n2)sc2cc(C(=O)NCCCc4ccccc4)ccc23)cc1	·	0%	·	2%	13%	·
CCCCN(CCCC)C(=S)NC(=O)c1ccccc1Cl	12%	1%	0.71µM*	0%	-1%	2µM*
CC(CN1CCc2nnc(CNC(=O)c3cccc(F)c3)n2CC1)c1ccccc1 (stereo unspecified)	·	·	·	0%	·	·
O=C1C(=O)c2ccccc2C(O)=C1C1CCC(c2ccc(Cl)cc2)CC1 (stereo unspecified)	?	11%	13µM*	4%	3%	5µM*
S=C(NCCc1ccccn1)Nc1cc(Cl)cc(Cl)c1	9%	-6%	5µM*	-1%	·	?
CCN(CC)C(=S)NC(=O)Cc1ccccc1	2%	1%	6.3µM*	2%	·	?
O=c1c2c(nc3cc(-c4ccc(Br)cc4)[nH]n13)CCCC2	15%	-1%	-6%	1%	·	-11%
COc1cc2nc(CCc3nc4cc(OC)c(OC)cc4[nH]3)[nH]c2cc1OC	·	·	·	·	-4%	·
CN1CCN(C(c2ccc(Cl)cc2)c2cc(Cl)c3cccnc3c2O)CC1 (stereo unspecified)	79µM*	·	3.2µM*	2%	·	1.4µM*
SMILES	Sfp PPTase inh	Epigenetic derep	RORg inh	PINK1 modulator	ClpP mod	Gal4-VP16 FLuc
COc1ccc(S(=O)(=O)N2N=C(c3ccc(NS(C)(=O)=O)cc3)CC2c2ccco2)cc1 (stereo unspecified)	56µM*	-2%	?	-1%	-13%	-16%
Cc1cc(NS(=O)(=O)c2ccc(NC(=O)COc3cc(C)c(Br)cc3C(C)C)cc2)no1	·	11%	·	0%	-2%	·
COc1ccc(CN2CCC3(CC2)c2ccccc2[C@@H](NC(=O)c2ccccc2)[C@@H]3O)cc1O	·	·	·	0%	·	·
COc1ccc2cc(/C=N/NC(=O)c3ccc(CN(c4ccc(C)c(C)c4)S(C)(=O)=O)cc3)c(Cl)nc2c1	14%	22µM*	-10%	5%	?	-1%
CCCCC(=O)N/C(N)=N/c1nc2ccccc2o1	27%	0%	?	5%	·	-12%
CCCn1nnc(NC(=S)NC(=O)/C=C/c2ccc(Cl)cc2)n1	?	2%	5µM*	-1%	·	-20%
COc1ccc(-c2nc3cnc(N4CCOCC4)nc3n(-c3ccc(OC)cc3)c2=O)cc1	-25%	·	4%	3%	·	-2%
Cc1ccc(CN(C)C(=O)c2cc(Br)c(Br)s2)o1	79µM*	·	-4%	3%	·	7%
CCOC(=O)Cn1c2c(c(=N)c3c1CCC3)CCC2	4%	2%	31%	-1%	3%	-4%
CC(C)OCCCNC(=S)Nc1ccc(S(N)(=O)=O)cc1	2.2µM*	1%	8%	2%	2%	35µM*
OCc1ccccc1OCCCOc1cccc2cccnc12	20%	·	24%	2%	0%	-15%
Cc1ccc(NC2=CC(c3ccccc3F)N(c3ccc(C)cc3)C2=O)cc1 (stereo unspecified)	·	-1%	·	1%	?	·
N#C/C(=C(/O)CN1C(=O)c2ccccc2C1=O)c1nc2ccccc2[nH]1	-3%	1%	11µM*	1%	1%	?
CS(=O)(=O)N1CCN(c2ccc(NC(=S)NC(=O)c3cccs3)cc2)CC1	8%	9%	6%	?	-2%	-12%
O=C(Cn1cc(S(=O)(=O)Cc2cccc(Cl)c2)c2ccccc21)Nc1ccccc1Cl	·	1%	·	0%	0%	·
CCOC(=O)c1c(NC(=O)Cc2cccs2)sc2c1CCCC2	32µM*	6%	-19%	2%	-18%	3%
CCOC(=O)c1cc(CC)sc1N1C(=O)CC(Sc2ccccc2C(=O)O)C1=O (stereo unspecified)	3.5µM*	0%	?	2%	·	?
COc1ccc(-c2cc(-c3ccco3)[nH]c(=O)c2C#N)cc1	50µM*	1%	14%	4%	5%	-9%
COc1ccc(C(=O)NC(=S)Nc2cccc(NC(=O)c3ccco3)c2)cc1[N+](=O)[O-]	15%	5%	10µM*	?	1%	?
O=C1C(=O)C(c2cc(O)c(O)c(O)c2)Oc2cc(O)cc(O)c21 (stereo unspecified)	·	·	·	0%	-1%	·

Screens: PubChem, National Center for Advancing Translational Sciences (NCATS)
